# In PubChem BioAssay:
# The source made the active and inactive calls. Unless noted, the rule behind the calls is not given here.
# Experiments:
# [1] = A549 cell viability effects, profiling panel, calcein-AM fluorescence, 48 h, basal (AID 1162); details: higher = more signal; note: test concentration not given here
# [2] = adipocyte viability effects, profiling panel, cell-based, 3T3-L1 adipocytes, calcein-AM fluorescence, 48 h, basal (AID 1163); details: 3T3-L1 adipocytes viability, higher = more signal; note: test concentration not given here
# [3] = HepG2 cell viability effects, profiling panel, calcein-AM fluorescence, 48 h, basal (AID 1164); details: higher = more signal; note: test concentration not given here
# [4] = MM1S cell viability effects, profiling panel, calcein-AM fluorescence, 48 h, basal (AID 1165); details: higher = more signal;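 note: viability of MM1S multiple myeloma cells under basal unstimulated conditions; test concentration not given here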
# [5] = basal RPMI8226 viability, no added stimulus, profiling panel, cell-based, calcein-AM fluorescence, 48 h, PK04 Diversity Set (AID 1166); details: RPMI8226 myeloma viability, higher = more signal;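 note: cells grown under basal conditions without added stimulus; test concentration not given here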
# [6] = basal HepG2 mitochondrial membrane potential changes, profiling panel, cell-based, JC-1 fluorescence, 24 h, 100 nL compound (AID 1167); details: higher = more signal; note: test concentration not given here
# [7] = basal 3T3-L1 adipocyte mitochondrial potential changes, profiling panel, cell-based, JC-1 fluorescence, 3T3-L1 adipocytes, 24 h, 100 nL compound (AID 1168); details: JC-1 mitochondrial fluorescence, higher = more signal, called active from +8 up or from −8 down; note: test concentration not given here
# [8] = basal RPMI8226 mitochondrial membrane potential changes, profiling panel, cell-based, JC-1 fluorescence, 24 h, 100 nL compound (AID 1169); details: RPMI8226 myeloma, JC-1 mitochondrial potential fluorescence, higher = more signal; note: test concentration not given here
# [9] = basal MM1S mitochondrial membrane potential changes, profiling panel, cell-based, JC-1 fluorescence, 24 h, 100 nL compound (AID 1170); details: higher = more signal; note: test concentration not given here
# [10] = A549 lung cancer cell viability effects, profiling panel, resazurin fluorescence, 24 h, PK04 Diversity Set (AID 1171); details: higher = more signal, called active from +8 up or from −8 down; note: test concentration not given here
# [11] = HepG2 liver cancer cell viability effects, profiling panel, resazurin fluorescence, 24 h, PK04 Diversity Set (AID 1172); details: higher = more signal; note: test concentration not given here
# [12] = basal S. cerevisiae growth modulation, no modifier, primary screen, OD600, strain BY4716, 24 h, basal condition (AID 1173); details: OD600, 24 h, higher = more signal, called active from +8 up or from −8 down
# [13] = MM1S myeloma cell viability, profiling panel, resazurin fluorescence, basal, 24 h, PK04 Diversity Set (AID 1174); details: higher = more signal, called active from +8 up or from −8 down;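 note: MM1S multiple myeloma cell line; test concentration not given here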
# [14] = biological target: Dihydroorotate dehydrogenase (quinone), mitochondrial (Plasmodium falciparum (isolate 3D7)) (UniProt Q08210); assay: PfDHODH enzyme inhibitors, primary screen, biochemical, C-terminal His tag, absorbance 600 nm (AID 1175); details: DCIP absorbance 600 nm, higher = more signal, called active from +8 up or from −8 down;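 note: recombinant parasite enzyme with a five histidine tag at its C terminus; test concentration not given here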
# Dihydroorotate dehydrogenase (quinone), mitochondrial (Plasmodium falciparum (isolate 3D7)), sequence (Q08210 whole entry, looked up): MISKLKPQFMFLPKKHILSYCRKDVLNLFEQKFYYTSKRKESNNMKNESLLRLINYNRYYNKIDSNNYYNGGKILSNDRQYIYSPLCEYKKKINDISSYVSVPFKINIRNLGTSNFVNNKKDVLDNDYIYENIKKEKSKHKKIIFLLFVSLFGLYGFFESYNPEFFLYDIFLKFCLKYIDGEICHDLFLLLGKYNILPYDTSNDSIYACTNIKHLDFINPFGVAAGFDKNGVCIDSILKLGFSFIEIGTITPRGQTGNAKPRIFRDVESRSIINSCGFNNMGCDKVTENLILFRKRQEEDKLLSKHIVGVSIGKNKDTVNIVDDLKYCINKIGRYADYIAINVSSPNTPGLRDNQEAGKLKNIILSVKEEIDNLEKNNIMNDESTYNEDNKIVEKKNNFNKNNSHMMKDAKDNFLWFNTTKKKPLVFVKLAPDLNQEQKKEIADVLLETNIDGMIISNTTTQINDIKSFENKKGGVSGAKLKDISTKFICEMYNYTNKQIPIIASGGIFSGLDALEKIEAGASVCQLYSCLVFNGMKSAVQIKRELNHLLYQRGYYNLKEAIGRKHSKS
# [15] = P. aeruginosa biofilm formation inhibitors, primary screen, strain PAO1, LB-PBS medium, absorbance 600 nm (AID 1176); note: test concentration not given here; details: P. aeruginosa PAO1 growth/biofilm, A600, 12 h; higher = more signal
# [16] = S. cerevisiae RM11-1a growth modifiers, primary screen, strain RM11-1a, OD600, basal, 24 h (AID 1177); details: OD600, 24 h, higher = more signal, called active from +8 up or from −8 down;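 note: cultures grown under basal conditions with no added stressor; test concentration not given here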
# [17] = E. coli acrAB mutant growth effects, primary screen, E. coli filamentation inducers, strain DRC39, OD650, 24 h (AID 1178); details: higher = more signal, called active from +8 up or from −8 down;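 note: growth measured as culture turbidity by optical density at 650 nm; test concentration not given here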
# [18] = E. coli acrAB mutant growth effects, primary screen, E. coli filamentation inducers, strain DRC39, OD650, 48 h (AID 1179);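 note: screen aims at cell division blockers that make cells filament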; details: E. coli DRC39 delta-acrAB growth, higher = more signal, called active from +8 up or from −8 down
# [19] = RPMI8226 myeloma cell viability, profiling panel, resazurin fluorescence, basal, 24 h, PK04 Diversity Set (AID 1180); details: higher = more signal;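 note: RPMI8826 multiple myeloma cell line at 5000 cells per well; test concentration not given here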
# [20] = biological target: E3 ubiquitin-protein ligase XIAP (Homo sapiens) (UniProt P98170); assay: XIAP binders, primary screen, biophysical, small-molecule microarray, fluorescence 635 nm (AID 1181); details: small-molecule microarray binding, higher = more signal;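 note: score merges 667 nm emission and signal to noise over triplicate slides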
# E3 ubiquitin-protein ligase XIAP (Homo sapiens), sequence (P98170 whole entry, looked up): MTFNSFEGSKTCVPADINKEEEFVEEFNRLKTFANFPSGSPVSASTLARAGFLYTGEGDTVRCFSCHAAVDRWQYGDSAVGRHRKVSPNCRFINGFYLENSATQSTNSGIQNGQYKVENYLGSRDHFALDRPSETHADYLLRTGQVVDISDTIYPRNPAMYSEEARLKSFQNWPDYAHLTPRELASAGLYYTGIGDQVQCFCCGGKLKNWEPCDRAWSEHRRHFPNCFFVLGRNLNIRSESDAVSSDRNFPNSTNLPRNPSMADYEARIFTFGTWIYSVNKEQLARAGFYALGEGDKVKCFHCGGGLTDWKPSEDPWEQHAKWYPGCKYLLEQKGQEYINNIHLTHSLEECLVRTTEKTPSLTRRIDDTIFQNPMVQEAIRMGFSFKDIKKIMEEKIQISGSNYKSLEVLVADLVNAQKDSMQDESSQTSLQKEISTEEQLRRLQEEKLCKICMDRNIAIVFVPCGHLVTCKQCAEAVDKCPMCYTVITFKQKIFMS
Structure (SMILES),z-score [1],z-score [2],z-score [3],z-score [4],z-score [5],z-score [6],z-score [7],z-score [8],z-score [9],z-score [10],z-score [11],z-score [12],z-score [13],composite z-score [14],z-score [15],z-score [16],z-score [17],z-score [18],z-score [19],composite z-score [20]
COCCOC(=O)N1C(=O)[C@@]2(c3ccccc31)[C@H](c1ccc(OCCO)cc1)N1[C@H](c3ccccc3)[C@H](c3ccccc3)OC(=O)[C@H]1[C@@H]2C(=O)N1CCc2cc(OC)c(OC)cc2C1,0.114,1.09,1.37,0.175,-0.0296,0.39,3.06 (inactive),-0.749,-1.53,-0.247 (inactive),-0.14,1.57 (inactive),0.102 (inactive),-2.08 (inactive),1.79 (inactive),2.94 (inactive),0.43 (inactive),0.736 (inactive),0.994,-0.153
CCOC(=O)[C@H]1C/C=C/C[C@H](C(=O)OCC)C(=O)O[C@H]2[C@@H](OC)O[C@H](CO)[C@@H](OC(=O)c3ccc(Br)cc3)[C@@H]2OC1=O,0.645,-0.009,0.404,-3.12,-3.75,-0.971,-0.339 (inactive),-0.935,-1.3,-1.92 (inactive),-0.349,-0.775 (inactive),-1.77 (inactive),-1.88 (inactive),0.787 (inactive),0.807 (inactive),0.612 (inactive),0.485 (inactive),-2.49,-0.283
Cc1c(NC(=O)/C(C#N)=C/c2cccc([N+](=O)[O-])c2)c(=O)n(-c2ccccc2)n1C,4.01,1.31,0.461,0.943,2.4,0.69,-1.08 (inactive),-0.122,-0.054,-0.133 (inactive),0.131,-0.701 (inactive),-1.34 (inactive),-2.58 (inactive),0.972 (inactive),-2.91 (inactive),1.48 (inactive),0.837 (inactive),0.246,0.248
C=CC[C@]1(C(N)=O)N=C(c2ccc(OCCCO)cc2)O[C@H]1c1ccccc1,0.354,0.464,-0.717,-0.519,-0.111,-0.579,-1.09 (inactive),-0.414,0.13,-0.0187 (inactive),-0.095,-0.496 (inactive),-0.0113 (inactive),0.867 (inactive),0.248 (inactive),-0.412 (inactive),0.247 (inactive),-0.875 (inactive),-0.52,-0.0749
